Assay [1] is described as follows: qHTS of pediatric cancer cell lines to identify multiple opportunities for drug repurposing: Confirmatory screen for NB1643 cells (AID 1347109). Further: nearly all actives have a fitted effect of over 45% in size. Further: potency means the concentration at half of the fitted maximal effect. The gist of the method: (§1)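 Cells (500-1,000/well) in growth media were settled 5 h at 37 degrees C, then given compounds for 48 h. Viability was read as CellTiter-Glo luminescence. Primary runs used MIPE at 11 points (0.78 nM-46 µM) and NPC at 8 points (0.59 nM-46 µM); follow-ups used 11 points.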
(In qHTS, concentration-response curves come from the screen itself.)

The nature of assay [2]: qHTS of pediatric cancer cell lines to identify multiple opportunities for drug repurposing: Confirmatory screen for A673 cells (AID 1347110).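 Further: potency means the concentration at half of the fitted maximal effect; cells exposed to compound for 48 h before the viability read; nearly all actives have a fitted effect of over 65% in size.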 Summed up: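 A673 cells at 500-1,000 cells/well were dosed 5 h after plating, in dilution series up to 46 uM final; primary runs used 8 or 11 points and confirmatory runs used 11 points. Viability was read by CellTiter-Glo luminescence after 48 h, against DMSO and 2.3 uM bortezomib controls.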

The nature of assay [3]: qHTS of pediatric cancer cell lines to identify multiple opportunities for drug repurposing: Confirmatory screen for SK-N-MC cells (AID 1347111).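 Further: potency means the concentration at half of the fitted maximal effect; cells exposed to compound for 48 h before the readout; nearly all actives have a fitted effect of over 70% in size.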 Conditions: SK-N-MC cell viability. Summed up: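 Metabolically active cells were quantified by ATP-dependent luminescence (CellTiter-Glo, 15 min at room temperature) following 48 h treatment. Cells had been plated at 500-1,000 per well and settled for 5 h beforehand.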

Assay [4] is described as follows: qHTS of pediatric cancer cell lines to identify multiple opportunities for drug repurposing: Confirmatory screen for LAN-5 cells (AID 1347113). Further: nearly all actives have a fitted effect of over 65% in size. Further: potency means the concentration at half of the fitted maximal effect. Summed up:
as §1

A short description of assay [5]: qHTS of pediatric cancer cell lines to identify multiple opportunities for drug repurposing: Confirmatory screen for DAOY cells (AID 1347114). Further: nearly all actives have a fitted effect of over 65% in size. Summed up:
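Viability measured as metabolically active cells via CellTiter-Glo luminescence following 48 hours of compound exposure, 11-point dilutions in confirmatory testing. 500-1,000 cells/well plated 5 hours before dosing; controls were DMSO and 2.3 µM bortezomib.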

Assay [6] in a line: qHTS of pediatric cancer cell lines to identify multiple opportunities for drug repurposing: Confirmatory screen for NB-EBc1 cells (AID 1347115).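 Further: cells exposed to compound for 48 h before the viability read; nearly all actives have a fitted effect of over 45% in size.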 The gist of the method: as §1
The nature of assay [7]: qHTS of pediatric cancer cell lines to identify multiple opportunities for drug repurposing: Confirmatory screen for BT-12 cells (AID 1347112). Further: nearly all actives have a fitted effect of over 55% in size. The gist of the method: as §1
Assay [8] in a line: qHTS of pediatric cancer cell lines to identify multiple opportunities for drug repurposing: Primary screen for U-2 OS cells (AID 1347096). Further: nearly all actives have a fitted effect of over 50% in size. The gist of the method: as §1
The nature of assay [9]: qHTS of pediatric cancer cell lines to identify multiple opportunities for drug repurposing: Primary screen for Saos-2 cells (AID 1347097). Further: nearly all actives have a fitted effect of over 40% in size. Summed up: (§2)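 500-1,000 cells/well; 5 h pre-incubation 37 °C/5% CO2; compound pinned; 48 h; CellTiter-Glo, 15 min RT; luminescence. MIPE 11-pt from 0.78 nM, NPC 8-pt from 0.59 nM final. Bortezomib 2.3 µM final as positive control.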
Assay [10] in a line: qHTS of pediatric cancer cell lines to identify multiple opportunities for drug repurposing: Primary screen for NB1643 cells (AID 1347099). Further: nearly all actives have a fitted effect of over 50% in size. Summed up: as §2
Assay [11] in a line: qHTS of pediatric cancer cell lines to identify multiple opportunities for drug repurposing: Primary screen for BT-12 cells (AID 1347101). Further: nearly all actives have a fitted effect of over 25% in size. The gist of the method: (§3)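 Cells (500-1,000/well) rested 5 h, then received compounds for 48 h; metabolically active cells were measured by CellTiter-Glo luminescence. Final concentrations spanned up to 46 µM (MIPE, 11-point) or 0.59 nM-46 µM (NPC, 8-point) in primary screens, 11-point in follow-ups.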

A short description of assay [12]: qHTS of pediatric cancer cell lines to identify multiple opportunities for drug repurposing: Primary screen for Rh18 cells (AID 1347102). Further: nearly all actives have a fitted effect of over 65% in size. The gist of the method:
as §1

Assay [13] in a line: qHTS of pediatric cancer cell lines to identify multiple opportunities for drug repurposing: Primary screen for RD cells (AID 1347104). Further: nearly all actives have a fitted effect of over 55% in size. Summed up: as §2
A short description of assay [14]: qHTS of pediatric cancer cell lines to identify multiple opportunities for drug repurposing: Primary screen for MG 63 (6-TG R) cells (AID 1347105). Further: nearly all actives have a fitted effect of over 50% in size. The gist of the method:
as §2

A short description of assay [15]: qHTS of pediatric cancer cell lines to identify multiple opportunities for drug repurposing: Primary screen for control Hh wild type fibroblast cells (AID 1347106).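 Further: series mostly up to about 46 µM; a drop in luminescence marks cytotoxicity and a rise apparent proliferation; nearly all actives have a fitted effect of over 55% in size.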 Summed up: as §1
The nature of assay [16]: qHTS of pediatric cancer cell lines to identify multiple opportunities for drug repurposing: Primary screen for Rh30 cells (AID 1347107). Further: series mostly up to about 46 µM; nearly all actives have a fitted effect of over 75% in size. The gist of the method:
as §1

Assay [17] can be described thus: qHTS of pediatric cancer cell lines to identify multiple opportunities for drug repurposing: Primary screen for Rh41 cells (AID 1347108).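 Further: series mostly up to about 46 µM; luminescence drop marks cytotoxic hits; nearly all actives have a fitted effect of over 70% in size.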 The gist of the method:
as §2

Assay [18] can be described thus: qHTS of pediatric cancer cell lines to identify multiple opportunities for drug repurposing: Primary screen for LAN-5 cells (AID 1347100). The gist of the method:
as §1

Assay [19] in a line: qHTS of pediatric cancer cell lines to identify multiple opportunities for drug repurposing: Primary screen for OHS-50 cells (AID 1347103). Further: nearly all actives have a fitted effect of over 40% in size. Summed up:
as §3

The nature of assay [20]: qHTS of pediatric cancer cell lines to identify multiple opportunities for drug repurposing: Primary screen for SK-N-SH cells (AID 1347098). The gist of the method: as §3

Results filed as inconclusive are left out. Values without a mark were called inactive. The source made the active and inactive calls. The call rests on the fitted dose curve; in most records, active means well fitted curve in the direction sought with a large enough effect; inconclusive means small, poorly fitted or top-dose-only effect, or another doubt; inactive means no such curve, though single readings can be large; an effect the other way counts as inactive or inconclusive.

For the compound `C[C@]12C=CC(=O)C=C1CC[C@H]1[C@@H]3C[C@@H](O)[C@](O)(C(=O)CO)[C@@]3(C)C[C@H](O)[C@@]12F`, the Potency in assay [1] was 6.57 µM (active); in [2], 1.04 µM (active); in [3], 7.37 µM (active); in assay [4], 9.27 µM (active). In addition, the Potency entry in [5] and in assay [6] was “inactive” each time.

In the case of `CN/C(=C\[N+](=O)[O-])NCCSCc1ccc(CN(C)C)o1`, the Potency result in assay [1], in assay [7], in [4] and in [5] was “inactive” each time. For the same compound, the results for the Potency in assay [2] and in [3] were 5.22 µM (active) and 11.7 µM (active), respectively.

On to `O=C(O)CP(=O)(O)O`, for which the Potency result in assay [8], in assay [9], in assay [10], in assay [11], in assay [12] and in [13] was “inactive” each time. Also, the Potency entry in assay [14], in assay [16] and in assay [17] was “inactive” each time. Also, in [15], the result was inactive.

As to `C[N+](C)(C)CCOC(N)=O`, the Potency result in assay [8], in assay [10], in assay [18], in [11], in assay [12] and in [19] was “inactive” each time. Besides, the Potency result in [13], in assay [14], in assay [16] and in [17] was “inactive” each time. For the same compound, the call in [15] was inactive.

`c1cnc(N2CCN(Cc3ccc4c(c3)OCO4)CC2)nc1`: the Potency entry in assay [8], in assay [20], in assay [10], in [11], in assay [12] and in [19] was “inactive” in each case. The Potency result in [13], in assay [14], in assay [16] and in assay [17] was “inactive” each time. The compound was classed as inactive in [15].

In the case of `CN=C(NC#N)NCCSCc1nc[nH]c1C`, the Potency result in assay [8], in assay [20], in [10], in [18], in assay [11] and in [12] was “inactive” each time. The Potency entry in [19], in [13], in assay [14], in assay [16] and in assay [17] was “inactive” each time.

With `O=C(CCCN1CCC(O)(c2cccc(C(F)(F)F)c2)CC1)c1ccc(F)cc1`, the Potency result in assay [8], in assay [20], in assay [10], in assay [18], in assay [14] and in [16] was “inactive” in each case. Also, in assay [17], the Potency entry was “inactive”. The call in assay [15] was inactive.

`CCCN1C[C@H](CSC)C[C@@H]2c3cccc4[nH]cc(c34)C[C@H]21`: the Potency entry in assay [8], in assay [20], in assay [10], in assay [18], in [11] and in assay [12] was “inactive” throughout. For the same compound, the Potency entry in assay [13], in assay [14], in assay [16] and in [17] was “inactive” throughout.

Take `CN(C)C(=O)Oc1ccc[n+](C)c1`: the Potency result in assay [8], in assay [20], in assay [10], in assay [18], in [11] and in assay [12] was “inactive” each time. Also, the Potency result in assay [19], in assay [13], in [14], in [16] and in assay [17] was “inactive” each time. The outcome in assay [15] was inactive.

Turning to `CC(C)[N+](C)(CCOC(=O)C1c2ccccc2Oc2ccccc21)C(C)C`, the Potency result in assay [8], in assay [9], in [10], in [12], in assay [19] and in [13] was “inactive” each time. The Potency result in assay [14], in [16] and in assay [17] was “inactive” in each case. For the same compound, the outcome in assay [15] was inactive.

Take `C[C@H](CS)C(=O)N1CCC[C@H]1C(=O)O`: the Potency result in assay [8], in [10], in assay [18], in [11], in [12] and in [19] was “inactive” throughout. The Potency result in [13], in assay [14], in assay [16] and in [17] was “inactive” in each case. The compound was called inactive in [15].

As for `C[N+](C)(C)CCCCCCCCCC[N+](C)(C)C`, the Potency result in [8], in [20], in assay [10], in [18], in [11] and in [12] was “inactive” throughout. In addition, the Potency result in assay [19], in assay [13], in assay [14], in assay [16] and in assay [17] was “inactive” each time.

For the compound `NC(=Nc1ccccc1)Nc1ccccc1`, the Potency entry in [8], in assay [20], in [10], in [11], in [12] and in [19] was “inactive” each time. Besides, the Potency entry in assay [13], in assay [14], in [16] and in assay [17] was “inactive” in each case. Also, the compound was called inactive in assay [15].

For the compound `CN1C(=O)CC[C@H]1c1cccnc1`, the Potency entry in assay [8], in assay [20], in [10], in assay [11], in [12] and in assay [13] was “inactive” each time. Moreover, the Potency result in assay [14], in assay [16] and in [17] was “inactive” in each case.

Consider `CC1=C(C)C(=O)C(CCCCC#CCCCC#CCO)=C(C)C1=O`, for which the Potency entry in assay [8], in [20], in assay [12], in assay [13], in assay [14] and in [16] was “inactive” throughout. Besides, in assay [17], the Potency result is “inactive”. For the same compound, the compound was classed as inactive in assay [15].

`Cc1ccc(=O)n(-c2ccccc2)c1`: the Potency entry in assay [8], in [9], in assay [10], in assay [11], in [12] and in assay [19] was “inactive” throughout. Besides, the Potency result in assay [13], in assay [14], in assay [16] and in assay [17] was “inactive” each time. Further, the call in [15] was inactive.

Regarding `NC(=O)N1c2ccccc2C=Cc2ccccc21`, the Potency entry in [8], in assay [10], in assay [18], in assay [11], in assay [12] and in assay [19] was “inactive” in each case. The Potency entry in assay [13], in [14], in assay [16] and in [17] was “inactive” in each case. Moreover, the outcome in [15] was inactive.

In the case of `Cc1ccc(/C(=C\CN2CCCC2)c2ccccn2)cc1`, the Potency entry in [8], in [20], in assay [10], in [11], in [12] and in assay [13] was “inactive” in each case. Moreover, the Potency result in assay [14], in assay [16] and in assay [17] was “inactive” in each case. In addition, in assay [15], the call was inactive.

In the case of `CCN1CCC[C@H]1CNC(=O)c1c(O)c(Cl)cc(Cl)c1OC`, the Potency entry in assay [8], in assay [20], in assay [10], in assay [18], in assay [12] and in [19] was “inactive” each time. Besides, the Potency result in assay [13], in assay [14], in assay [16] and in assay [17] was “inactive” each time.

On to `CCCCCCCC/C=C\CCCCCCCC(=O)NCc1ccc(O)c(OC)c1`, for which the Potency result in [8], in assay [20], in assay [10], in [12], in [13] and in assay [14] was “inactive” each time. Besides, the Potency entry in [16] is “inactive”. Further, the result in assay [15] was inactive.

On to `CCN(CC)CCNC(=O)c1cc(S(C)(=O)=O)ccc1OC`, for which the Potency entry in assay [8], in [20], in assay [10], in assay [18], in assay [11] and in assay [12] was “inactive” in each case. In addition, the Potency result in assay [19], in [13], in [14], in [16] and in assay [17] was “inactive” throughout. Also, in assay [15], the call was inactive.

Source of the values: PubChem BioAssay (NCATS).
